# Source: PubChem BioAssay (several laboratories)
# A selection: hits, their analogues and other compounds. The true share with any hit is near 2.8%.
# PAX8 inh HTS: lowers PAX8-driven luciferase in RMG-I cells; RMG-I TPO-luciferase reporter, SteadyGlo, 24 h; inhibition, % at 12.6 µM; 1.2% of 360,000 active; AID 652154;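 active = mean replicate inhibition at least 60% with every replicate also reaching 60%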;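 note: luciferase light reporting Pax8 driven TPO promoter activity; plate controls were median of neutral control wells for no effect and mitoxantrone controls for full effect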
# EWS-Fli inh: inhibitors of EWS/Fli oncoprotein transcriptional activity. A673 NR0B1-luciferase reporter, viability-normalised. inhibition, % at 12.6 µM. 0.67% of 350,000 active. AID 651661;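 active = mean inhibition of at least 50% after viability correction, with every replicate also passing that limit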;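 note: firefly luciferase signal divided by Alamar Blue viability fluorescence both relative to DMSO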
# LGR2 antag: blocks bursicon-induced cAMP signaling via Drosophila LGR2. 0.35% of 380,000 active. HEK293 LGR2, CRE-luciferase, bursicon-stimulated, 4 h. inhibition, % at 9.99 µM;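 active = drop in luminescence signal, shown as inhibition above about 50% in the replicate tests, limit read from the data, passing the limit was not always enough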;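 note: agonist challenge used bursicon conditioned medium at about half maximal strength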
# TROY signal inh: blocks TROY-dependent signaling in reporter cells; Q293 LMP1-TROYcd NF-kB luciferase reporter, 4 h; inhibition, % at 10 µM; 0.98% of 360,000 active;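 active = compounds whose plate-normalised and pattern-corrected inhibition of the luciferase reporter signal at the single screening dose is 50% or more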
# TWEAK Fn14 block: inhibitors of TWEAK-Fn14 interaction signaling | 2% of 360,000 active | AID 1159606 | inhibition, % at 10 µM | TWEAK-stimulated Fn14 reporter cells, luciferase luminescence, 8 h; in the data active = inhibition above about 50%
# DNA binder FP: small molecule DNA binding by fluorescence polarization; shares compounds with EWS-Fli inh; AC35, µM (doses to about 68 µM), for inactives: at the top dose activity change, negative = DNA binding; 2% of 640 active; AID 720586; salmon sperm DNA acridine orange fluorescence polarization;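 active = fitted curve reaches a 35% signal fall AC35 below twice the sample's top valid tested dose, actives reach about 48 µM in these data; inactive = the rest, including activity in the rising direction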;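 note: lower polarization ratio signals compound binding to DNA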
# The depositor's hits bear a star; . = no result given.
SMILES,PAX8 inh HTS,EWS-Fli inh,LGR2 antag,TROY signal inh,TWEAK Fn14 block,DNA binder FP
C[C@@H]1O[C@@H](O[C@@H]2C=C3CCC4C(CC[C@]5(C)[C@@H](c6ccc(=O)oc6)CC[C@]45O)[C@@]3(C)CC2)[C@H](O)[C@H](O)[C@H]1O (some centres undefined),110*,71*,0,47,82*,2%
C[C@@H]1O[C@@H](O[C@@H]2C=C3CC[C@@H]4C(CC[C@]5(C)[C@@H](c6ccc(=O)oc6)CC[C@]45O)[C@@]3(C)CC2)[C@H](O)[C@H](O)[C@H]1O (some centres undefined),108*,71*,86*,51*,86*,-10%
O=C(Cc1ccccc1)N1CC2(C1)[C@H](c1ccccc1)[C@@H](CO)N2Cc1cccc(Cl)c1,30,1,-8,.,.,.
O=C1NC(=S)NC(=O)C1=Cc1cccn1-c1ccc(O)cc1,32,71*,.,49,71*,0%
Cc1ccccc1-c1ccc([C@H]2[C@@H](CO)N3CCCCN(C(=O)Cc4ccccn4)C[C@H]23)cc1,-17,10,-7,.,.,.
COC(=O)[C@@H]1[C@@H](CO)[C@@H]2Cn3c(ccc(C4=CCCC4)c3=O)[C@H]1N2C(=O)CC1CC1,.,-1,18,.,.,.
CC1OC(OC2CC(O)C3(CO)C4C(O)CC5(C)C(C6=CC(=O)OC6)CCC5(O)C4CCC3(O)C2)C(O)C(O)C1O (centres undefined),.,68*,90*,44,92*,5%
Cc1cc(C=C2C(=O)N(C)C(=S)N(C)C2=O)c(C)n1-c1ccncc1,15,9,3,-10,1,.
C[C@@H]1O[C@@H](O[C@H]2C[C@@H](O)[C@]3(CO)[C@H]4[C@H](O)C[C@]5(C)[C@@H](C6COC(=O)C6)CC[C@]5(O)[C@@H]4CC[C@]3(O)C2)[C@H](O)[C@H](O)[C@H]1O (some centres undefined),105*,70*,81*,46,71*,-1%
CC(=O)OC1CC(OC2C(O)CC(OC3C(O)CC(OC4CCC5(C)C(CCC6C5CCC5(C)C(C7=CC(=O)OC7)CCC65O)C4)OC3C)OC2C)OC(C)C1OC1OC(CO)C(O)C(O)C1O (centres undefined),102*,53*,86*,43,80*,-17%
O=C(Cc1ccccn1)N1CCCCN2[C@H](CO)[C@H](c3ccc(Br)cc3)[C@H]2C1,-2,1,-16,.,.,.
CC(C)CCn1c(=O)c(C(=O)Nc2ccccc2S(N)(=O)=O)c(O)c2ccccc21,69*,.,.,18,30,.
CCc1nc2ccc(Br)cc2c(=O)n1-c1ccccc1C(F)(F)F,18,.,-5,22,20,.
CC=Cc1ccc2n(c1=O)C[C@@H]1[C@@H](CO)[C@H](C(=O)OC)[C@H]2N1S(=O)(=O)c1ccccc1C (mixture of isomers),-4,19,-10,.,.,.
COc1cc2c(cc1OC)-c1c3c(cc4c1[C@@H](C2)N(C)CC4)OCO3,-15,2,6,-60,-91,.
Cc1ccc2nc(-c3ccc(CN4CCC(n5c(=O)[nH]c6ccccc65)CC4)cc3)c(-c3ccccc3)nc2c1,65*,8,2,22,13,.
CCOc1ccc(-c2cc(C)[n+](CCO)c(-c3ccc(OCC)cc3)c2)cc1,92*,14,-11,19,7,.
COC(=O)[C@H]1[C@H](CO)[C@H]2Cn3c(ccc(-c4ccccc4F)c3=O)[C@@H]1N2CC1CCCC1,.,66*,-1,.,.,-10%
COC(=O)[C@@H]1[C@@H](CO)[C@@H]2Cn3c(ccc(-c4ccccc4OC)c3=O)[C@H]1N2Cc1ccccc1,.,3,7,.,.,.
CCOC(=O)[C@]12Cc3cc(C)ccc3[C@H]1N(C(C)C)C(=O)c1ccccc12,56,26,69*,18,-59,.
CC=Cc1ccc2n(c1=O)C[C@@H]1[C@@H](CO)[C@H](C(=O)O)[C@H]2N1S(=O)(=O)c1ccccc1F (mixture of isomers),-8,-7,-13,.,.,.
O=C(Cc1cccnc1)N1CCCCN2[C@@H](CO)[C@H](c3ccc(C#CC4(O)CCCC4)cc3)[C@@H]2C1,-7,-6,-3,.,.,.
O=C(c1ccc(CNS(=O)(=O)c2ccccc2)cc1)N1CCC2(CC1)OCCO2,.,.,.,-11,4,.
COC1C(C)OC(OC2CC(C)(O)Cc3cc4c(c(O)c32)C(=O)c2c(O)cc3c(c2C4=O)OC2OC3(C)C(O)C(N(C)C)C2O)C(OC)C1(C)OC (centres undefined),.,56*,20,12,15,1.3µM*
COC(=O)[C@@H]1[C@@H](CO)[C@@H]2Cn3c(ccc(-c4ccccc4)c3=O)[C@H]1N2CC1CCCC1,.,-2,12,.,.,.
CCCC#Cc1ccc([C@H]2[C@@H](CO)N3CCCCN(C(=O)Cc4ccccn4)C[C@@H]23)cc1,4,-7,-9,.,.,.
COc1ccc(C#Cc2ccc([C@@H]3[C@H]4CN(C(=O)Cc5cccnc5)CCCCN4[C@H]3CO)cc2)cc1,29,-7,24,.,.,.
